# In the supplement of paper PMC4466140:
# B1: unnamed (peptide)
# chain: ALRRRLPVTRSKINW
# How the values were obtained:
# Test in all cases: SPOT peptide array binding signal intensity (averaged, normalized) (arbitrary units (background-subtracted, floor 0; scale differs between SH3 domains)); higher = stronger binding of the SH3 domain to the peptide
# AgAbp1 = biological target: AgAbp1
# Summary of the method: (§1)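 Peptides were synthetic 15-mers on cellulose membranes, with every cysteine replaced by serine. They were incubated overnight at 4°C with GST-SH3 domains from four yeast species at 10 μg/ml in TBS-based blocking buffer. Binding signal, the replicate-averaged normalized and background-subtracted spot intensity, is in arbitrary units that differ between domains.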
# AgBbc1 = biological target: AgBbc1
# Summary of the method: as §1
# AgBem1-D1 = biological target: AgBem1-D1
# Summary of the method: as §1
# AgBzz1-D1 = biological target: AgBzz1-D1
# Summary of the method: as §1
# AgBzz1-D2 = biological target: AgBzz1-D2
# Summary of the method: as §1
# AgCyk3 = biological target: AgCyk3
# Summary of the method: as §1
# AgFus1 = biological target: AgFus1
# Summary of the method: as §1
# AgHof1 = biological target: AgHof1
# Summary of the method: as §1
# AgHse1 = biological target: AgHse1
# Summary of the method: as §1
# AgLsb1 = biological target: AgLsb1
# Summary of the method: as §1
# AgLsb4 = biological target: AgLsb4
# Summary of the method: as §1
# AgMyo5 = biological target: AgMyo5
# Summary of the method: as §1
# AgNbp2 = biological target: AgNbp2
# Summary of the method: as §1
# AgRvs167 = biological target: AgRvs167
# Summary of the method: as §1
# AgSho1 = biological target: AgSho1
# Summary of the method: as §1
# AgSla1-D1-D2 = biological target: AgSla1-D1-D2
# Summary of the method: as §1
# AgSla1-D3 = biological target: AgSla1-D3
# Summary of the method: as §1
# CaAbp1-D1 = biological target: CaAbp1-D1
# Summary of the method: as §1
# CaAbp1-D2 = biological target: CaAbp1-D2
# Summary of the method: as §1
# CaBbc1 = biological target: CaBbc1
# Summary of the method: as §1
# CaBem1-D1 = biological target: CaBem1-D1
# Summary of the method: as §1
# CaBzz1-D1 = biological target: CaBzz1-D1
# Summary of the method: as §1
# CaBzz1-D2 = biological target: CaBzz1-D2
# Summary of the method: as §1
# CaCyk3 = biological target: CaCyk3
# Summary of the method: as §1
# CaFus1 = biological target: CaFus1
# Summary of the method: as §1
# CaHof1 = biological target: CaHof1
# Summary of the method: as §1
# CaHse1 = biological target: CaHse1
# Summary of the method: as §1
# CaLsb1 = biological target: CaLsb1
# Summary of the method: as §1
# CaLsb4 = biological target: CaLsb4
# Summary of the method: as §1
# CaMyo5 = biological target: CaMyo5
# Summary of the method: as §1
# CaNbp2 = biological target: CaNbp2
# Summary of the method: as §1
# CaRvs167 = biological target: CaRvs167
# Summary of the method: as §1
# CaRvs167-3 = biological target: CaRvs167-3
# Summary of the method: as §1
# CaSho1 = biological target: CaSho1
# Summary of the method: as §1
# CaSla1-D1-D2 = biological target: CaSla1-D1-D2
# Summary of the method: as §1
# CaSla1-D3 = biological target: CaSla1-D3
# Summary of the method: as §1
# ScAbp1 = biological target: ScAbp1
# Summary of the method: as §1
# ScBbc1 = biological target: ScBbc1
# Summary of the method: as §1
# ScBem1-D1 = biological target: ScBem1-D1
# Summary of the method: as §1
# ScBzz1-D1 = biological target: ScBzz1-D1
# Summary of the method: as §1
# ScBzz1-D2 = biological target: ScBzz1-D2
# Summary of the method: as §1
# ScCyk3 = biological target: ScCyk3
# Summary of the method: as §1
# ScFus1 = biological target: ScFus1
# Summary of the method: as §1
# ScHof1 = biological target: ScHof1
# Summary of the method: as §1
# ScHse1 = biological target: ScHse1
# Summary of the method: as §1
# ScLsb1 = biological target: ScLsb1
# Summary of the method: as §1
# ScLsb2 = biological target: ScLsb2
# Summary of the method: as §1
# ScLsb3 = biological target: ScLsb3
# Summary of the method: as §1
# ScLsb4 = biological target: ScLsb4
# Summary of the method: as §1
# ScMyo3 = biological target: ScMyo3
# Summary of the method: as §1
# ScMyo5 = biological target: ScMyo5
# Summary of the method: as §1
# ScNbp2 = biological target: ScNbp2
# Summary of the method: as §1
# ScPex13 = biological target: ScPex13
# Summary of the method: as §1
# ScRvs167 = biological target: ScRvs167
# Summary of the method: as §1
# ScSho1 = biological target: ScSho1
# Summary of the method: as §1
# ScSla1-D1-D2 = biological target: ScSla1-D1-D2
# Summary of the method: as §1
# ScSla1-D3 = biological target: ScSla1-D3
# Summary of the method: as §1
# SpAbp1-D1 = biological target: SpAbp1-D1
# Summary of the method: as §1
# SpBbc1 = biological target: SpBbc1
# Summary of the method: as §1
# SpBzz1-D1 = biological target: SpBzz1-D1
# Summary of the method: as §1
# SpBzz1-D2 = biological target: SpBzz1-D2
# Summary of the method: as §1
# SpCyk3 = biological target: SpCyk3
# Summary of the method: as §1
# SpHof1 = biological target: SpHof1
# Summary of the method: as §1
# SpHof1-2 = biological target: SpHof1-2
# Summary of the method: as §1
# SpHof1-3 = biological target: SpHof1-3
# Summary of the method: as §1
# SpHse1 = biological target: SpHse1
# Summary of the method: as §1
# SpLsb1 = biological target: SpLsb1
# Summary of the method: as §1
# SpLsb4 = biological target: SpLsb4
# Summary of the method: as §1
# SpMyo1 = biological target: SpMyo1
# Summary of the method: as §1
# SpNbp2 = biological target: SpNbp2
# Summary of the method: as §1
# SpPex13 = biological target: SpPex13
# Summary of the method: as §1
# SpRvs167 = biological target: SpRvs167
# Summary of the method: as §1
# SpSla1-D1-D2 = biological target: SpSla1-D1-D2
# Summary of the method: as §1
# SpSla1-D3 = biological target: SpSla1-D3
# Summary of the method: as §1
binder,measurement,setting,value
B1,SPOT peptide array binding signal intensity,AgAbp1,348
same,SPOT peptide array binding signal intensity,AgBbc1,122
same,SPOT peptide array binding signal intensity,AgBem1-D1,140
same,SPOT peptide array binding signal intensity,AgBzz1-D1,43
same,SPOT peptide array binding signal intensity,AgBzz1-D2,60
same,SPOT peptide array binding signal intensity,AgCyk3,9.5
same,SPOT peptide array binding signal intensity,AgFus1,583
same,SPOT peptide array binding signal intensity,AgHof1,71.8
same,SPOT peptide array binding signal intensity,AgHse1,1170
same,SPOT peptide array binding signal intensity,AgLsb1,9.75
same,SPOT peptide array binding signal intensity,AgLsb4,189
same,SPOT peptide array binding signal intensity,AgMyo5,≤ 0
same,SPOT peptide array binding signal intensity,AgNbp2,346
same,SPOT peptide array binding signal intensity,AgRvs167,19.5
same,SPOT peptide array binding signal intensity,AgSho1,79
same,SPOT peptide array binding signal intensity,AgSla1-D1-D2,840
same,SPOT peptide array binding signal intensity,AgSla1-D3,5.5
same,SPOT peptide array binding signal intensity,CaAbp1-D1,1340
same,SPOT peptide array binding signal intensity,CaAbp1-D2,526
same,SPOT peptide array binding signal intensity,CaBbc1,302
same,SPOT peptide array binding signal intensity,CaBem1-D1,35
same,SPOT peptide array binding signal intensity,CaBzz1-D1,104
same,SPOT peptide array binding signal intensity,CaBzz1-D2,151
same,SPOT peptide array binding signal intensity,CaCyk3,53.5
same,SPOT peptide array binding signal intensity,CaFus1,1200
same,SPOT peptide array binding signal intensity,CaHof1,1
same,SPOT peptide array binding signal intensity,CaHse1,60
same,SPOT peptide array binding signal intensity,CaLsb1,1.5
same,SPOT peptide array binding signal intensity,CaLsb4,195
same,SPOT peptide array binding signal intensity,CaMyo5,5.5
same,SPOT peptide array binding signal intensity,CaNbp2,712
same,SPOT peptide array binding signal intensity,CaRvs167,48.5
same,SPOT peptide array binding signal intensity,CaRvs167-3,197
same,SPOT peptide array binding signal intensity,CaSho1,1180
same,SPOT peptide array binding signal intensity,CaSla1-D1-D2,491
same,SPOT peptide array binding signal intensity,CaSla1-D3,11.5
same,SPOT peptide array binding signal intensity,ScAbp1,59
same,SPOT peptide array binding signal intensity,ScBbc1,45.5
same,SPOT peptide array binding signal intensity,ScBem1-D1,20
same,SPOT peptide array binding signal intensity,ScBzz1-D1,23
same,SPOT peptide array binding signal intensity,ScBzz1-D2,27
same,SPOT peptide array binding signal intensity,ScCyk3,160
same,SPOT peptide array binding signal intensity,ScFus1,784
same,SPOT peptide array binding signal intensity,ScHof1,2.5
same,SPOT peptide array binding signal intensity,ScHse1,1800
same,SPOT peptide array binding signal intensity,ScLsb1,26.8
same,SPOT peptide array binding signal intensity,ScLsb2,15.5
same,SPOT peptide array binding signal intensity,ScLsb3,658
same,SPOT peptide array binding signal intensity,ScLsb4,25
same,SPOT peptide array binding signal intensity,ScMyo3,3.5
same,SPOT peptide array binding signal intensity,ScMyo5,3.5
same,SPOT peptide array binding signal intensity,ScNbp2,616
same,SPOT peptide array binding signal intensity,ScPex13,2.25
same,SPOT peptide array binding signal intensity,ScRvs167,155
same,SPOT peptide array binding signal intensity,ScSho1,1460
same,SPOT peptide array binding signal intensity,ScSla1-D1-D2,713
same,SPOT peptide array binding signal intensity,ScSla1-D3,23
same,SPOT peptide array binding signal intensity,SpAbp1-D1,794
same,SPOT peptide array binding signal intensity,SpBbc1,10
same,SPOT peptide array binding signal intensity,SpBzz1-D1,381
same,SPOT peptide array binding signal intensity,SpBzz1-D2,0.5
same,SPOT peptide array binding signal intensity,SpCyk3,69.5
same,SPOT peptide array binding signal intensity,SpHof1,357
same,SPOT peptide array binding signal intensity,SpHof1-2,80.8
same,SPOT peptide array binding signal intensity,SpHof1-3,790
same,SPOT peptide array binding signal intensity,SpHse1,766
same,SPOT peptide array binding signal intensity,SpLsb1,16.2
same,SPOT peptide array binding signal intensity,SpLsb4,553
same,SPOT peptide array binding signal intensity,SpMyo1,10.2
same,SPOT peptide array binding signal intensity,SpNbp2,716
same,SPOT peptide array binding signal intensity,SpPex13,23
same,SPOT peptide array binding signal intensity,SpRvs167,72.5
same,SPOT peptide array binding signal intensity,SpSla1-D1-D2,≤ 0
same,SPOT peptide array binding signal intensity,SpSla1-D3,41.5
